Marburg entry inh – Marburg virus entry inhibition; Potency, µM (doses to about 37.8 µM), for the others: at the highest dose activity change, negative = inhibition, usual class: inhibitors; Marburg virus pseudotyped entry inhibition, cell reporter; 300,000 compounds, 1.8% hits; calls by dose curve; tested in HEK293 cells; note: potency is the fitted concentration of half-maximal effect
Lassa entry inh – Lassa virus entry inhibition; Lassa virus pseudotype entry inhibition, cell reporter; Potency, µM (highest dose often 37.9 µM), for the others: at the highest dose activity change, negative = inhibition, most hits filed as inhibitors; 300,000 compounds, 1.2% hits; AID 540256; calls by dose curve; tested in HEK293 cells; note: potency is the fitted concentration of half-maximal effect; nearly all actives have a fitted effect of over 50% in size
VACV mCherry inh – inhibitors of vaccinia virus infection (mCherry reporter signal) | Vaccinia virus mCherry reporter infection, fluorescence | Potency, µM (titrated, usually from 36.5 µM), for inactives: at the top dose activity change, negative = inhibition, usual class: inhibitors | 310,000 compounds, 0.63% hits; calls by dose curve; tested in A549 cells; note: potency is the fitted concentration of half-maximal effect; nearly all actives have a fitted effect of over 35% in size
Vaccinia Venus – inhibitors of vaccinia virus (Venus reporter); Vaccinia virus Venus reporter expression, fluorescence; Potency, µM (highest dose often 36.5 µM), for inactives: at the top dose activity change, negative = inhibition, hits mostly inhibitors; 330,000 compounds, 0.46% hits; AID 720580; calls by dose curve; tested in A549 cells; note: potency is the fitted concentration of half-maximal effect; nearly all actives have a fitted effect of over 30% in size
FMDV antiviral – antivirals against foot and mouth disease virus | 410,000 compounds, 1.2% hits | FMDV antiviral cell-based qHTS | Potency, µM (highest dose often 57.9 µM), for inactives: top-dose activity change, negative = inhibition, actives largely listed as inhibitors; calls by dose curve; tested in HEK293T cells; note: read-out not given here; potency is the fitted concentration of half-maximal effect; nearly all actives have a fitted effect of over 45% in size
HCMV inh – inhibitors of human cytomegalovirus; HFF cells, HCMV-luciferase reporter, 72 h; active compounds read low; activity change, negative = inhibition, % at 57.5 µM; 410,000 compounds, 4.5% hits; AID 1259415; in the data active = activity change below about -60%; inconclusive = no clear call, values can overlap the other calls; inactive = above about -39%
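Two compound doses tested in HFFs infected with HCMV-luciferase, MOI 1 PFU/cell, 72 h at 37C. Lysate luminescence read with OneGlo; data normalized against buffer-only and 10uM Salinomycin inhibitor controls.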
Starred values were filed as active, the others as inactive; [ ] = dose if it differs, or a comment. The list is not random: actives were taken first. Their share in the collection is about 6.5%. % is set by controls: 0 for no effect and ±100 for the full control effect.

`CCOc1ccc(/C=C/c2nc(C#N)c(NC(C)c3ccccc3)o2)cc1` (centres undefined) gave Marburg entry inh -16%[46.1 µM], Lassa entry inh inconclusive, VACV mCherry inh -18%, Vaccinia Venus -23%, FMDV antiviral -10% and HCMV inh inconclusive.
Cc1ccc(C)c(N2CCN(C(=O)CCC(=O)N3CCOc4ccc(Cl)cc43)CC2)c1 was read as VACV mCherry inh inconclusive, Vaccinia Venus inconclusive, FMDV antiviral -28% and HCMV inh -80*.
For Cn1c(=S)[nH]c2cc(C(=O)N3CCN(Cc4cccs4)CC3)ccc2c1=O the results were VACV mCherry inh -27% and Vaccinia Venus -18%.
`N#Cc1ccccc1OCC(=O)Nc1nc(-c2ccccn2)cs1` gave VACV mCherry inh inconclusive, Vaccinia Venus inconclusive, FMDV antiviral -9% and HCMV inh -11.
`COc1ccc(N=C2NC(=O)/C(=C/C=C/c3ccccc3)S2)cc1` gave Marburg entry inh -9%, Lassa entry inh 1µM*, VACV mCherry inh -17%, Vaccinia Venus -12%, FMDV antiviral -1% and HCMV inh -40.
Cc1cc(NC(=O)COC(=O)c2c(C)nn(-c3ccccc3)c2C)no1 was read as Marburg entry inh inconclusive, Lassa entry inh 18µM*, FMDV antiviral -14% and HCMV inh -7.
Screening Cc1ccccc1OCC(=O)Nc1ccc(C(=O)OCc2cc(=O)n3c(C)csc3n2)cc1 returned Lassa entry inh 11%[46.1 µM], VACV mCherry inh inactive, Vaccinia Venus 0%, FMDV antiviral 4% and HCMV inh -87*.
For CN(C)c1ccc(N=Cc2cccn2C)cc1 the results were Marburg entry inh inconclusive, Lassa entry inh 6.3µM*, VACV mCherry inh inconclusive, Vaccinia Venus inconclusive, FMDV antiviral 22% and HCMV inh inconclusive.
Screening COc1ccc(Br)cc1/C=C/C(=O)c1ccc(NC(C)=O)cc1 returned Marburg entry inh inconclusive, Lassa entry inh 4µM*, VACV mCherry inh 4.5µM*, Vaccinia Venus 5.6µM*, FMDV antiviral 10µM* and HCMV inh -98*.
Screening O=S(=O)(NC1CCN(S(=O)(=O)c2c(F)cccc2F)C1)c1ccc2c(c1)OCCO2 (centres undefined) returned FMDV antiviral 15% and HCMV inh -78*.
For COc1ccc(CN2CCN(C(=O)CCC(=O)Nc3nnc(C(F)(F)F)s3)CC2)cc1F the results were VACV mCherry inh -12%[7.34 µM], Vaccinia Venus 8%[7.34 µM], FMDV antiviral -27% and HCMV inh -34.
Screening Cc1cc2ccccn2c1C(=O)c1cccc([N+](=O)[O-])c1 returned Marburg entry inh inconclusive, Lassa entry inh inconclusive, VACV mCherry inh -15%, Vaccinia Venus -11%, FMDV antiviral inconclusive and HCMV inh inconclusive.
`COC(=O)C(Cc1cc(Br)c(OC)c(Br)c1O)=NO` gave Marburg entry inh -16%[14.2 µM].
Cc1nnsc1C(=O)NCC1Cc2cccc(-c3ncccn3)c2O1 (centres undefined) was read as VACV mCherry inh -9%, Vaccinia Venus -2% and FMDV antiviral -15%.
COc1ccccc1N(CC(=O)Nc1cc(C)cc(C)c1)S(C)(=O)=O was read as Marburg entry inh 7%[46.1 µM], Lassa entry inh 8%[46.1 µM], VACV mCherry inh -7%, Vaccinia Venus -10%, FMDV antiviral -8% and HCMV inh -27.
For Cc1ccc(CSCC(=O)NCCc2ccccc2)cc1 the results were Marburg entry inh 8%[46.1 µM], Lassa entry inh inconclusive, VACV mCherry inh inactive, Vaccinia Venus -10%, FMDV antiviral 9% and HCMV inh -100*.
For CCCCCCC(=O)Nc1ccc(Cl)cn1 the results were Marburg entry inh 16%, Lassa entry inh 1%, FMDV antiviral 50% and HCMV inh -15.

Screening data (PubChem BioAssay)
